# Results taken from PubChem BioAssay AID1159580 (chemical genetic matrix, 2015).
# Values joined by “and” are separate entries in the source; they are usually repeats but may differ in a detail not shown here. Equal entries are not always repeated. Hit rate of the full screen: of about 5,500 compounds, about 2,000 (36%) were called active. Inconclusive results (about 18%) are left out. This is one part of the list. Values without a mark were called inactive. Rule as the data show it: active = normalized growth mostly below about 0.91 (no sharp cut-off); inconclusive = no clear call, values can overlap the other calls; inactive = mostly above about 0.92.
# Test: chemical genetic growth profiling, strain panel (AID 1159580);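 also: tested at 20 µM; growth read once vehicle control cultures reached saturation at 30 °C; 1 = growth at the plate median or of vehicle wells; lower values mean less growth of the strain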
# Details: S. cerevisiae deletion strains, growth OD
compound,measurement,setting,value
COC(=O)C(C)c1ccc(C(=O)c2cccs2)cc1 (stereo unspecified),normalized growth,"locus YAL013W, strain DEP1, stronger effect = lower value",0.998
same,normalized growth,"locus YAL021C, strain ccr4, stronger effect = lower value",1.01
same,normalized growth,"locus YAL026C, strain drs2, stronger effect = lower value",0.988
same,normalized growth,"locus YAL030W, strain snc1, stronger effect = lower value",1.01
same,normalized growth,"locus YBL061C, strain skt5, stronger effect = lower value",1.01
same,normalized growth,"locus YBR009C, strain hhf1, stronger effect = lower value",1
same,normalized growth,"locus YBR021W, strain FUR4, stronger effect = lower value",0.971
same,normalized growth,"locus YBR023C, strain chs3, stronger effect = lower value",1.01
same,normalized growth,"locus YBR171W, strain sec66, stronger effect = lower value",1.01
same,normalized growth,"locus YBR229C, strain ROT2, stronger effect = lower value",0.998
same,normalized growth,"locus YBR231C, strain swc5, stronger effect = lower value",1.02
same,normalized growth,"locus YBR279W, strain paf1, stronger effect = lower value",1
same,normalized growth,"locus YCL011C, strain gbp2, stronger effect = lower value",1
same,normalized growth,"locus YCL016C, strain dcc1, stronger effect = lower value",1
same,normalized growth,"locus YCL029C, strain bik1, stronger effect = lower value",0.96
same,normalized growth,"locus YCL061C, strain MRC1, stronger effect = lower value",1.01
same,normalized growth,"locus YCL069W, strain vba3, stronger effect = lower value",1.01
same,normalized growth,"locus YCR088W, strain abp1, stronger effect = lower value",1
same,normalized growth,"locus YDL005C, strain med2, stronger effect = lower value",1.01
same,normalized growth,"locus YDL035C, strain GPR1, stronger effect = lower value",0.957
same,normalized growth,"locus YDL040C, strain nat1, stronger effect = lower value",1.01
same,normalized growth,"locus YDL074C, strain BRE1, stronger effect = lower value",0.981
same,normalized growth,"locus YDL101C, strain DUN1, stronger effect = lower value",1.01
same,normalized growth,"locus YDL134C, strain PPH21, stronger effect = lower value",0.996
same,normalized growth,"locus YDL185W, strain tfp1, stronger effect = lower value",0.939
same,normalized growth,"locus YDL192W, strain arf1, stronger effect = lower value",0.951
same,normalized growth,"locus YDR001C, strain nth1, stronger effect = lower value",1.02
same,normalized growth,"locus YDR069C, strain doa4, stronger effect = lower value",1.02
same,normalized growth,"locus YDR101C, strain arx1, stronger effect = lower value",0.975
same,normalized growth,"locus YDR137W, strain rgp1, stronger effect = lower value",1
same,normalized growth,"locus YDR150W, strain NUM1, stronger effect = lower value",0.985
same,normalized growth,"locus YDR159W, strain sac3, stronger effect = lower value",1.02
same,normalized growth,"locus YDR162C, strain NBP2, stronger effect = lower value",0.998
same,normalized growth,"locus YDR195W, strain ref2",0.993
same,normalized growth,"locus YDR297W, strain sur2, stronger effect = lower value",1.01
same,normalized growth,"locus YDR318W, strain mcm21, stronger effect = lower value",0.907 (active)
same,normalized growth,"locus YDR334W, strain swr1, stronger effect = lower value",1.01
same,normalized growth,"locus YDR335W, strain msn5, stronger effect = lower value",0.997
same,normalized growth,"locus YDR388W, stronger effect = lower value",0.973
same,normalized growth,"locus YDR392W, strain spt3, stronger effect = lower value",0.999
same,normalized growth,"locus YDR502C, strain sam2, stronger effect = lower value",0.959
same,normalized growth,"locus YEL003W, strain gim4, stronger effect = lower value",1.01
same,normalized growth,"locus YEL037C, strain rad23, stronger effect = lower value",1
same,normalized growth,"locus YEL061C, strain CIN8 (second series), stronger effect = lower value",1.01
same,normalized growth,"locus YEL061C, strain CIN8, stronger effect = lower value",0.991
same,normalized growth,"locus YER015W, strain faa2, stronger effect = lower value",1.01
same,normalized growth,"locus YER016W, strain bim1, stronger effect = lower value",1
same,normalized growth,"locus YER110C, stronger effect = lower value",0.955
same,normalized growth,"locus YER111C, strain swi4, stronger effect = lower value",1.01
same,normalized growth,"locus YER155C, strain BEM2 (second series), stronger effect = lower value",1.01
same,normalized growth,"locus YER155C, strain BEM2, stronger effect = lower value",0.997
same,normalized growth,"locus YER167W, strain BCK2, stronger effect = lower value",0.956
same,normalized growth,"locus YFR010W, strain ubp6, stronger effect = lower value",1.01
same,normalized growth,"locus YGL078C, strain dbp3, stronger effect = lower value",0.968
same,normalized growth,"locus YGL086W, strain mad1, stronger effect = lower value",0.92 (active)
same,normalized growth,"locus YGL167C, strain pmr1, stronger effect = lower value",1.01
same,normalized growth,"locus YGL173C, strain kem1, stronger effect = lower value",1.02
same,normalized growth,"locus YGL227W, strain vid30, stronger effect = lower value",1.01
same,normalized growth,"locus YGL240W, strain doc1, stronger effect = lower value",1
same,normalized growth,"locus YGL248W, strain PDE1, stronger effect = lower value",0.998
same,normalized growth,"locus YGL253W, strain hxk2, stronger effect = lower value",1
same,normalized growth,"locus YGR078C, strain PAC10, stronger effect = lower value",0.995
same,normalized growth,"locus YGR135W, strain pre9, stronger effect = lower value",0.946
same,normalized growth,"locus YGR229C, strain SMI1, stronger effect = lower value",0.96
same,normalized growth,"locus YGR252W, strain gcn5, stronger effect = lower value",0.934
same,normalized growth,"locus YHR013C, strain ard1, stronger effect = lower value",1.01
same,normalized growth,"locus YHR027C, strain rpn1, stronger effect = lower value",1.01
same,normalized growth,"locus YHR030C, strain SLT2, stronger effect = lower value",0.991 and 0.936
same,normalized growth,"locus YHR079C, strain IRE1 (second series), stronger effect = lower value",0.968
same,normalized growth,"locus YHR079C, strain IRE1, stronger effect = lower value",0.949
same,normalized growth,"locus YHR094C, strain hxt1, stronger effect = lower value",0.947
same,normalized growth,"locus YHR129C, strain ARP1, stronger effect = lower value",0.999
same,normalized growth,"locus YHR142W, strain chs7, stronger effect = lower value",0.991
same,normalized growth,"locus YHR200W, strain rpn10, stronger effect = lower value",0.954
same,normalized growth,"locus YIL066C, strain RNR3, stronger effect = lower value",0.977
same,normalized growth,"locus YIL073C, strain SPO22, stronger effect = lower value",0.851
same,normalized growth,"locus YIR030C, strain dcg1, stronger effect = lower value",0.957
same,normalized growth,"locus YJL092W, strain hpr5, stronger effect = lower value",1
same,normalized growth,"locus YJL095W, strain BCK1 (second series), stronger effect = lower value",1.01
same,normalized growth,"locus YJL095W, strain BCK1, stronger effect = lower value",1.01 and 0.972
same,normalized growth,"locus YJL115W, strain asf1, stronger effect = lower value",1.03
same,normalized growth,"locus YJL129C, strain trk1, stronger effect = lower value",1.04
same,normalized growth,"locus YJL134W, strain LCB3, stronger effect = lower value",0.991
same,normalized growth,"locus YJL154C, strain vps35, stronger effect = lower value",1
same,normalized growth,"locus YJL164C, strain tpk1, stronger effect = lower value",0.998
same,normalized growth,"locus YJL166W, strain qcr8, stronger effect = lower value",1
same,normalized growth,"locus YJL168C, strain set2, stronger effect = lower value",0.973
same,normalized growth,"locus YJL187C, strain SWE1 (second series), stronger effect = lower value",1
same,normalized growth,"locus YJL187C, strain SWE1, stronger effect = lower value",1.01
same,normalized growth,"locus YJR043C, strain POL32, stronger effect = lower value",0.972
same,normalized growth,"locus YJR066W, strain TOR1, stronger effect = lower value",0.982
